Compounds with a hit are over-represented: about 1.8% of the library has one in this group of screens.
NOTCH agonist: activates NOTCH signaling in reporter cells. activation, % at 2.5 µM. 0.4% of 15,000 active. NOTCH signaling luciferase reporter cells, luminescence; in the data active means activation above about 2.2%
Nox1 inhibitor: human Nox1 inhibition; HT29 cells, luminol chemiluminescence ROS; inhibition, % at 6.7 µM; 0.81% of 16,000 active; AID 1792
Target sequence (Q9Y5S8 whole entry, looked up): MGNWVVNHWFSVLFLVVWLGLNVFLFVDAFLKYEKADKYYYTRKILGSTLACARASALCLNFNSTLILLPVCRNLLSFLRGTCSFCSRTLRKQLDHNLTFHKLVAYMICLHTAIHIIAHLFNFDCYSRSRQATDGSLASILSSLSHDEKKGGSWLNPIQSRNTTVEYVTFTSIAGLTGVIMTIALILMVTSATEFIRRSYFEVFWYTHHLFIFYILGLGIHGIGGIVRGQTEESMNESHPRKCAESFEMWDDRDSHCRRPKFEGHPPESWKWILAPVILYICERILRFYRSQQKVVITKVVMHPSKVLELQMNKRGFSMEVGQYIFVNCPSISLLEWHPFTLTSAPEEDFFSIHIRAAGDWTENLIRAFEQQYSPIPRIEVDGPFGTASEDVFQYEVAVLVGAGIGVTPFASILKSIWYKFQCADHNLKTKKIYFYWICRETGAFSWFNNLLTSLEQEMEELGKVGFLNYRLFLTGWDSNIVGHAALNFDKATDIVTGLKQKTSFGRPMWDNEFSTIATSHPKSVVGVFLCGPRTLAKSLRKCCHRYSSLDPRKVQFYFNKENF
Luminol counter: luminol signal inhibition, Nox1 inhibitor counter-screen | HRP/luminol/H2O2 chemiluminescence counterscreen | inhibition, % at 6.7 µM | 0.4% of 16,000 active | AID 1823; further: reference of the scale not given here
Active calls of the source: *; nt = no result shown. Unless noted, no stated cut-off is given here; in the data, active means inhibition above about 75%; inactive means the rest.

SMILES | NOTCH agonist | Nox1 inhibitor | Luminol counter
S=c1[nH]cc(-c2ccc(Br)cc2)[nH]1 | 0 | 98* | -3
Cc1cn[nH]c1-c1cccs1 | 0 | -4 | 2
CCOc1c(NN(C)C)c(=O)c1=O | 0 | 3 | 102*
O=C1C=CC(=O)N1CCc1ccccc1 | 0 | 100* | 6
O=C(Nc1nc2ccc(Cl)cc2s1)c1cccs1 | 0 | -29 | 4
N#Cc1c(N)nc2[nH]c(=S)[nH]c(=O)c2c1-c1ccc([N+](=O)[O-])cc1 | -6 | 24 | 84*
CN(C)c1ccc(NC(=O)Nc2ccc(OCc3ccccc3)cc2)cc1 | 0 | 107* | -4
N#Cc1ccc(N2CCCN(S(=O)(=O)c3cccs3)CC2)nc1 | 0 | 14 | -4
FC(F)(F)COc1ccc(OCC(F)(F)F)c(-c2csnn2)c1 | 0 | -18 | -6
COc1cc(C2SCCS2)cc(Br)c1O | 0 | -16 | 10
O=c1cc(-c2cccs2)oc2ccccc12 | -1 | 1 | -4
Cn1c(Sc2ncnc(Sc3nnc(C(F)(F)F)n3C)c2[N+](=O)[O-])nnc1C(F)(F)F | 0 | 37 | 101*
CNc1ncnc(NNC(=O)Nc2ccc(OC(F)(F)F)cc2)c1[N+](=O)[O-] | -1 | -8 | 3
CC(Oc1ccccc1-c1ccccc1)c1n[nH]c(=S)n1C (centres undefined) | nt | -49 | 94*
OCc1noc(-c2cccs2)n1 | -1 | -7 | 2
CC(=O)Oc1ccc(OC(C)=O)c2c1[C@@H]1C=C[C@H]2CC1 | -1 | 81* | -1
CCOC(=O)C(NC(=O)c1ccccc1)(Nc1ccc(F)cc1F)C(F)(F)F (centres undefined) | 0 | 0 | 2
Nc1nc(NCc2ccccc2OC(F)(F)F)n[nH]1 | 0 | 88* | 1
Cc1c(C(=O)N2CCCCC2)sc2nc(C(F)(F)F)nn12 | -1 | -34 | 2
Cc1ccc(S(=O)(=O)N(C)C)cc1NC(=O)c1ccccc1C(=O)O | -1 | -9 | 2
COc1ccc(NC(C)=O)cc1C(C)=O | nt | -25 | 3
O=S(=O)(Nc1ccc(N2CCCCC2)cc1)c1cc(S(=O)(=O)c2ccccc2)cs1 | 0 | 104* | 16
COc1ccc(OC)c(NC(=O)Nc2ccc(Cl)cc2Cl)c1 | -1 | -42 | 3
CN(C)c1ccc(/C=N/Nc2c(Cl)cncc2Cl)cc1 | 1 | 102* | 3
CC(C)C(=O)Nc1ccc(-c2ccccc2)cc1 | 0 | -43 | -6
SMILES | NOTCH agonist | Nox1 inhibitor | Luminol counter
Cn1cnc(S(=O)(=O)Nc2ccc(N3CCCCC3)cc2)c1 | -2 | 87* | 2
O=C(O)CCCC(=O)NC1CCCc2ccccc21 (centres undefined) | -1 | -33 | -2
N#Cc1ccc(N2CCN(S(=O)(=O)c3ccccc3)CC2)nc1 | 3.4* | -7 | -1
O=C(C1CCCO1)N1CCN(S(=O)(=O)c2cc(S(=O)(=O)c3ccccc3)cs2)CC1 (centres undefined) | 0 | 7 | -8
O=C(c1ccc2c(c1)OCCO2)c1sc(Nc2ccccc2)nc1-c1ccccc1 | 0 | 21 | -8
O=C1CNC(=S)N1CCc1ccncc1 | 0 | -37 | 20
O=C(N/N=C/C=C/c1ccccc1)N/N=C/C=C/c1ccccc1 | 0 | -20 | 2
N#Cc1ccc(NC(=O)c2ccc(OC(F)(F)F)cc2)cc1 | 0 | -118 | 0
c1csc(-c2nn[nH]n2)c1 | 2.9* | 5 | -8
CC1(C)CC(Nc2ccc(Nc3ccccc3)cc2)CC(C)(C)N1 | 0 | 103* | 4
Cc1[nH]c2ccccc2c1SCc1n[nH]c(=S)n1C | 0 | 7 | 1
COC(=O)C1=C(Nc2ccc(O)cc2)CSC1 | 0 | 99* | -19
O=C(NNC(=O)c1ccccc1)NC(=O)c1ccccc1Cl | 0 | 24 | -1
Cn1cc(NC(=O)OC(C)(C)C)cc1C(=O)O | -1 | -59 | 1
Cc1ccnc(-n2c(=S)[nH]c3sc(C)c(C)c3c2=O)c1 | -1 | 46 | 100*
COC(=O)c1c(C)nc(C)c(C(=O)OC)c1-c1csc(S(=O)(=O)Nc2ccc(OC)cc2)c1 | -1 | -2 | 3
N#C/C(N)=C(/C#N)N=Cc1ccccc1Sc1ccc(Cl)cc1 | -1 | 0 | -5
O=C(NCc1c(Cl)cccc1Oc1ccccc1)Nc1ccc(F)cc1 | -1 | 34 | -7
O=C1CS/C(=C/C(=O)c2cccs2)N1 | 0 | 7 | 4
N#C/C(C(N)=O)=C1/CCc2ccccc21 | 0 | -128 | -2
C=C(C)c1ccccc(=O)c1O | 4.9* | -21 | -2
Cc1ncc(CSC(=S)N2CCSCC2)c(CO)c1O | 0 | -22 | -2
CCn1c(CN2c3ccccc3Sc3ccccc32)n[nH]c1=S | 0 | 26 | 16
CCOc1ccccc1Nc1n[nH]c(=S)s1 | 0 | 88* | 6
CCOC(=O)[C@@H]1CSC2C3SC[C@@H](C(=O)OCC)N3CCN21 (some centres undefined) | 0 | -37 | -2
SMILES | NOTCH agonist | Nox1 inhibitor | Luminol counter
COc1ccc(NS(=O)(=O)c2cn(C)cn2)cc1 | 0 | -26 | -2
CN(C)c1ccc(/C=N/NC2=NCCN2)cc1 | 0 | -3 | -23
O=C(C1CCCCC1)N1CC(=O)N(CCc2ccccc2)C(=O)C1 | 0 | -68 | 0
COc1ccc(CN2C(=O)CNC2=O)cc1 | -6 | 27 | -7
Cc1cc(=O)n2ncnc2n1CC(=O)NNC(=S)Nc1ccc(Cl)cc1Cl | 0 | 7 | 75*
C/C=C/C=N/NC(=O)N/N=C/C=C/C | 3.0* | 5 | -3
COc1ccc(C(=O)C=C(C)C)c(O)c1O | 0 | 76* | 41
CCCCOc1cc(C(=O)O)ccc1OC | 0 | -55 | 2
COc1nc(C)cc(C)c1C(N)=O | 0 | -32 | -4
Cc1nnsc1C(=O)Nc1ccccc1N1CCCCC1 | 0 | -33 | 1
Cn1nc(-c2ccccc2)cc1NC(=O)c1cc(Cl)sc1Cl | -1 | -17 | -2
CCc1ccccc1NC(=O)c1scc(Br)c1OC | 0 | -42 | -2
C(=Nc1cccc2ccccc12)c1ccccc1 | 0 | -5 | -4
O=C1CNC(=S)N1CCc1ccc(O)c(O)c1 | 0 | 93* | 96*
Nc1ccccc1SCc1nc(-c2ccc(Cl)cc2)no1 | 0 | 5 | -3
COC(=O)C1=C(Nc2ccccc2NS(=O)(=O)c2ccc(OC)cc2)CSC1 | 0 | 49 | 29
NC(=O)c1ccc(-c2ccc(Cl)cc2)s1 | 0 | 5 | -1
O=C(O)c1ccccc1C(=O)N1CCN(Cc2ccncc2)CC1 | -1 | -50 | 0
N#Cc1c(-c2ccncc2)[nH]c(=S)[nH]c1=O | -1 | -9 | 8
O=C(O)c1cccnc1SCCS(=O)(=O)c1ccc(C(F)(F)F)cn1 | 0 | -2 | -1
O=[N+]([O-])c1cccc(-c2c[nH]c(=S)[nH]2)c1 | 0 | 24 | 10
O=C(O)/C=C/C(=O)Nc1ccc(N2CCCCCC2)c(NC(=O)/C=C/C(=O)O)c1 | 2.4* | 18 | 5
O=c1cc(-c2ccccc2)nc2cc(-c3cccs3)[nH]n12 | 0 | -20 | 6
FC(F)(F)COc1ccc(OCC(F)(F)F)c(-c2n[nH]c(=S)o2)c1 | 0 | 15 | 87*
NNC(=S)c1cc(Cl)cc(Cl)c1 | 0 | -53 | 4
CCS(=O)(=O)c1ccc(O)c(NC(=O)c2ccccc2C(=O)O)c1 | 0 | 96* | 10
COC(=O)c1cc(NC(=O)/C=C/C(=O)O)ccc1N1CCOCC1 | 0 | 74 | 6
